Assay results as given in PubChem BioAssay (NCI).
Compounds without any hit were thinned out: in the full panel of roughly 83,000, 20% have a hit.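 How to read the values: 0–100, growth inhibition (40 = 60% inhibited); 0, no net growth; -100 to 0, cell death (-40 = 40% of starting cells died; -100 = all dead).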 Values without a mark were called inactive. The source made the active and inactive calls.

These molecules were tested on HCT-116 colon (assay: NCI-60 one-dose screen, 48 h (100 = growth as untreated, 0 = no growth, -100 = all killed)). Conditions: 10 µM unless noted.
Experimental: Growth inhibition of the HCT-116 human tumor cell line is measured as a screen for anti-cancer activity. Cells are grown in 96 well plates and exposed to the test compound for 48 hours. Compounds are tested at a single concentration, which is 10^-5 M for most compounds. The reported endpoint is percent growth (GI% or GIPRCNT), where numbers from 0 - 100% represent growth inhibition, and numbers from -100% - 0 represent cell death. For example, a value of 40 represents 60% growth inhibition. A value of 0 means no net growth occurred over the course of the experiment. A value of -40 indicates 40% of cells at the beginning of the experiment died by the end of the experiment. A value of -100 means all cells are dead at the end of the experiment.
NCI-60 Human Tumor Cell Lines Screen was performed using the standard one-dose NCI protocol, which is described in more detail at https://dtp.cancer.gov/discovery_development/nci-60/default.htm.
Compounds with GIPRCNT values below 10 were considered active. Activity score was based on GIPRCNT using the following formula: […]
Score is 0 for GIPRCNT values of 100 or above, 50 for GIPRCNT values of 0, and 100 for GIPRCNT values of -100.
CCNC(=O)N1CCc2c(Br)c3c(c(OC)c2C1Cc1ccc(OC)cc1)OCO3 (stereo not given) was tested, and the growth was 20.9%. In the case of C=C1C(=O)O[C@H]2[C@H]1CC/C(COC(=O)/C=C\C(=O)NCc1ccc(Cn3c(=O)sn(CCCCl)c3=O)cc1)=C\CC[C@@]1(C)O[C@@H]21, the growth is reported as 26.6%. COC1C(O)CC(OC2CC(OC3CC(O[C@@H]4C(=O)c5c(cc6cc(OC7CC(OC8CC(O)C(O)C(C)O8)C(O)C(C)O7)c(C)c(O)c6c5O)CC4[C@H](OC)[C@@H](O)C(C)=O)OC(C)C3O)OC(C)C2O)OC1C (stereo not given in full) was tested, and the growth was 4.98% (active). In the case of CCN(CCNc1ccc(C)c2sc3cc(Cl)ccc3c(=O)c12)CC(C)(C)O, the growth is reported as 50.6%. O=c1oc2c(cc1-c1ccccc1)c(=O)[nH]c1ccccc12 gave a growth of 97.1%. C#COc1cccc(Nc2ncnc3cc(NC(=O)[C@H](C)Cl)ccc23)c1 was tested, and the growth was 7.41% [6.25 µM] (active). CCN(CC)C(=O)CC1=C(C)/C(=C/c2[nH]c(-c3ccc[nH]3)cc2OC)N=C1C was tested, and the growth was 1.94% (active). Work on CN1C(=O)/C(=C/c2ccc(C(=O)Nc3ncc(Cc4cccc(C(F)(F)F)c4)s3)cc2)SC1=S yielded a growth of 43.7%. Work on CN1c2ccccc2S(=O)(=O)n2c(SCC(=O)Nc3nc4ccc(F)cc4s3)nnc21 yielded a growth of 110%. With ClC(Cl)c1nc(-c2ccccc2)n2nc(-c3ccccc3)cc2n1 the growth was 4.82% (active). In the case of O=C(N/N=C/c1ccc(Cl)cc1)c1ccc(NC(=O)c2ccccn2)cc1, the growth is reported as 5.15% (active). In the case of CCCCCCCCn1ccc2cc(NC(=O)CN=[N+]=[N-])ccc21, the growth is reported as 97.5%. O=S(=O)(N=C1C(Cl)=C(Cl)C(=NS(=O)(=O)c2ccccc2)C(Cl)=C1Cl)c1ccccc1 was tested, and the growth was 25.4%. With O=C(Nc1ccc(Oc2cccc(Cl)c2)c(Cl)c1)c1cccnn1 the growth was 66.7%. In the case of COc1ccc2c(O)c(/C=C3\N=Nc4ncccc43)oc2c1C[C@@H]1CCNC[C@H]1F, the growth is reported as -59.6% (active). CN(C)c1ccc([C@@H](C(=O)Nc2cccc([N+](=O)[O-])c2)N(C(=O)c2cc3ccccc3[nH]2)c2cccc([N+](=O)[O-])c2)cc1 was tested, and the growth was 90.4%. For COc1ccc2c(c1)oc1c(C)c3c(c(C)c12)C(=O)N(CCOS(C)(=O)=O)C3=O, the growth was 94.1%. For COc1ccc(C=Nc2c(C(=O)Nc3cccc(Cl)c3C)sc3nc(C)c(C(=O)/C=C/c4ccc(OC)cc4)cc23)cc1, the growth was 23%. For O=C(/C=C/C12c3ccccc3C(c3ccccc31)C1C(=O)NC(=O)C12)c1ccc(Cl)cc1Cl (stereo not given), the growth was 2.09% (active). C#Cc1cccc(NC(=O)C2CCCCN2C(=O)CCl)c1 (stereo not given) was tested, and the growth was -30.7% [8.25 µM] (active). Molecule O=C(NCCCCO)c1cncnc1Nc1ccc2c(ccn2Cc2cccc(F)c2)c1 has a growth of 91.5%. For COc1cc2c(cc1OCCCN1CCN(C(=S)SCCC(C#N)(c3ccccc3)c3ccccc3)CC1)N=C[C@@H]1CCCN1C2=O, the growth was -93.5% (active). With CN(C)c1ccc(/C=C2\C=C(c3nc4ccccc4s3)OC2=O)cc1 the growth was 100%. In the case of CCCc1cc(=O)oc2c(C(=O)CC(C)C)c(O)c(CC=C(C)C)c(O)c12, the growth is reported as 14.3%. Cc1ccc(O)c(NC(=O)c2cccc(Nc3ccnc(C(F)(F)F)c3)c2)c1 was tested, and the growth was 34.9%. CN(C)CCCNC(=O)c1cncnc1Nc1ccc2c(ccn2Cc2cccc(F)c2)c1 was tested, and the growth was 66%. COc1cc(/C=C/c2cc(/C=C/c3ccc(O)c(OC)c3)n(C(=O)Nc3ccc(Cl)cc3)n2)ccc1O was tested, and the growth was 4.61% (active). O=C1/C(=C/c2c[nH]c(=O)[nH]c2=O)SC(=S)N1Cc1ccccc1 showed a growth of 103%. In the case of Cn1c(C#N)ccc1-c1ccc(F)c(NC(=O)c2ccc(F)cc2)c1, the growth is reported as 77.4%. In the case of C=C(C)[C@@H]1CC[C@]2(CO)CC[C@]3(C)[C@H](CC[C@@H]4[C@@](C)(CCCN)[C@H](C(=C)C)CC[C@]43C)[C@@H]12, the growth is reported as -88.3% (active). With N#Cc1c(-c2cccc(Cl)c2)cc(-c2cccnc2)[nH]c1=O the growth was 72.4%. Nc1cccc(-c2ccc(COc3ccc(CC4SC(=O)NC4=O)cc3)cc2)c1 (stereo not given) gave a growth of 32.1%. Molecule C1CCC(N2CN3c4nonc4N4CN(C5CCCCC5)CN5c6nonc6N(C2)C3C45)CC1 (stereo not given) has a growth of 101%. Work on CNC(=O)NCC1OC(n2cnc3c(NC(=O)Nc4ccccc4)ncnc32)C2OC(=O)CC12 (stereo not given) yielded a growth of 98.7%. Nc1ccc(-c2ccncc2)cc1NC(=O)N1CCCC1 showed a growth of 86.8%. COc1ccc(Nc2ncc(C#N)c(NCCCNC(=O)C3CCC3)n2)cc1 gave a growth of 50.1%. CN(C)CCC(CCN(C)C)(C(=O)O)c1ccccc1 was tested, and the growth was 104%. C=C1C(=O)O[C@@H]2C3C(=C(C)CC[C@@H]12)CC1O[C@]13C (stereo not given in full) was tested, and the growth was 46.1% [6.75 µM]. Work on Nc1cc(C(=O)O)cc(-n2c(O)c(C=C3N=c4ccccc4=N3)sc2=S)c1 yielded a growth of 99.4%. CCOC(=O)c1[nH]cc2c1CCc1sc(Nc3ccccn3)nc1-2 gave a growth of 75.7%.
